Consider five compounds from PubChem BioAssay.

The target in assay [1] is Albumin (Bos taurus) (UniProt P02769). As to the kind of experiment: bovine serum albumin binders on microarray, profiling panel, artefact control for SMM control protein annotation, biochemical, small-molecule microarray, Alexa647 label, 635/667 nm fluorescence (AID 1118).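 Also: score merges 667 nm emission intensity and signal-to-noise per printed compound spot.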 The settings on record: BSA-A647 binding, fluorescence 635 nm, higher = more signal.
The nature of assay [2]: small-molecule microarray binders of probe aXIP, primary screen, biochemical, NeuroSMM set, 635/667 nm fluorescence (AID 1119).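 Also: probe is the protein aXip251-270 applied at 1 µg/mL to compound-printed slides; binding of probe to printed compounds measured as 667 nm fluorescence plus signal to noise.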 The settings on record: higher = more signal, called active from +8 up or from −8 down.
Assay [3] can be described thus: small-molecule binders of probe aNOTCH3, primary screen, biochemical, small-molecule microarray, 635/667 nm fluorescence (AID 1120).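 Also: probe is a biotin-tagged antibody raised against NOTCH3 rather than NOTCH3 protein; score merges spot fluorescence near 667 nm with spot signal to noise.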 The settings on record: higher = more signal.
Assay [4] can be described thus: small-molecule binders of probe aNOTCH2, primary screen, biochemical, small-molecule microarray, 635/667 nm fluorescence (AID 1121).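 Also: score merges feature fluorescence read at 667 nm with its signal to noise.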 The settings on record: higher = more signal.
The target in assay [5] is Carbonic anhydrase 2 (Homo sapiens) (UniProt P00918). As to the kind of experiment: CAII small-molecule binders, profiling panel, biochemical, small-molecule microarray, Alexa647-labelled CAII (AID 1122). The settings on record: CAII-A647 binding fluorescence, higher = more signal.
Assay [6] in a line: COS7 lysate on small-molecule microarray, probe aHis, 635 nm (AID 1123).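 Also: z-score combines 667nm fluorescence intensity with signal-to-noise per printed compound spot.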 The settings on record: COS7 cell lysate, fluorescence, higher = more signal.
Assay [7] can be described thus: compound binding in COS7 lysate, probe aLAP1, primary screen, cell lysate, small-molecule microarray (AID 1124).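 Also: lysate comes from COS7 cells expressing LAP1 and is applied at 0.3 µg/mL; score merges spot fluorescence near 667 nm with signal-to-noise over triplicate slides.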 The settings on record: probe aLAP1, fluorescence, higher = more signal.
In assay [8] the test system is Sam68 (KHDRBS1). The assay can be described thus: Sam68 small-molecule binders, primary screen, biochemical, small-molecule microarray, 635 nm fluorescence (AID 1125).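 Also: score merges 667 nm channel intensity with signal to noise over triplicate slides.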 The settings on record: small-molecule microarray binding, higher = more signal.
For assay [9], the system named is Chordin-like protein 2 (CHRDL2). The assay can be described thus: CHRDL2 small-molecule binders, primary screen, biochemical, small-molecule microarray, 635 nm fluorescence (AID 1126).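 Also: printed compound slides probed with Chrdl2 protein at 4 µg/mL for 1 h at 4 C; score merges 667 nm emission intensity with signal to noise over three replicate slides.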 The settings on record: small-molecule microarray binding, fluorescence 635 nm; higher = more signal.
In assay [10] the target is Concanavalin-A (Canavalia ensiformis) (UniProt P02866). As to the kind of experiment: ConA small-molecule binders, primary screen, artefact control for SMM control protein annotation, biochemical, small-molecule microarray, Alexa647 label, 635 nm (AID 1127).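 Also: z combines 667 nm emission intensity with signal-to-noise across three replicate slides.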 The settings on record: ConA-A647 binding fluorescence, higher = more signal.
Assay [11] can be described thus: anti-His antibody binders, primary screen, artefact control for SMM control protein annotation, biochemical, small-molecule microarray, 635 nm fluorescence (AID 1128).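 Also: score merges feature fluorescence with signal-to-noise for each printed compound spot.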 The settings on record: anti-His Alexa647 antibody binding, higher = more signal.
For assay [12], the system named is Human papillomavirus type 1a E7 protein (residues 1-88). As to the kind of experiment: HPV1a E7 small-molecule binders, primary screen, biochemical, small-molecule microarray, residues 1-88, 635 nm (AID 1129). The settings on record: small-molecule microarray binding, fluorescence 635 nm; higher = more signal.
The target of assay [13] is Focal adhesion kinase 1 (Homo sapiens) (UniProt Q05397). The assay can be described thus: small-molecule microarray binders of FAK, primary screen, biochemical, 635/667 nm fluorescence, BSA, DTT (AID 1130).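 Also: composite of spot emission at 667 nm and signal to noise over triplicate slides.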 The settings on record: PTK2 binding, 635 nm fluorescence, higher = more signal.
Assay [14] deals with Fibrinogen (Alexa647-labelled). The assay can be described thus: fibrinogen binders on compound microarrays, profiling panel, artefact control for SMM control-protein annotation, biochemical, small-molecule microarray, 635/667 nm fluorescence (AID 1131).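 Also: z-score merges 667 nm fluorescence with per-spot signal-to-noise over triplicate slides.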 The settings on record: fibrinogen-A647 binding fluorescence, higher = more signal.
In assay [15] the target is Follistatin (Homo sapiens) (UniProt P19883). The assay can be described thus: follistatin binders on small-molecule microarrays, primary screen, biochemical, small-molecule microarray, 635/667 nm fluorescence (AID 1132). The settings on record: FST binding, 635 nm fluorescence, higher = more signal.
Assay [16] deals with Fibroblast growth factor 2 (Homo sapiens) (UniProt P09038). As to the kind of experiment: FGF2 binders on small-molecule microarrays, primary screen, biochemical, small-molecule microarray, 635/667 nm fluorescence (AID 1133). The settings on record: small-molecule microarray binding, FGF2, fluorescence 635/667; higher = more signal.
Assay [17] is described as follows: mitochondrial membrane potential change in A549 cells, profiling panel, cell-based, JC-1 fluorescence, basal, 24 h, 100 nL (AID 1138).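 Also: A549 lung adenocarcinoma cells under basal conditions with no added stimulus; test concentration not given here.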 The settings on record: higher = more signal.
Assay [18] concerns Lefty1. The assay can be described thus: Lefty1 binders on small-molecule microarrays, primary screen, biochemical, small-molecule microarray, 635/667 nm fluorescence (AID 1139). The settings on record: small-molecule microarray binding, fluorescence 635/667; higher = more signal.
The subject of assay [19] is wheat germ agglutinin (Triticum aestivum), Alexa647-labelled. The assay can be described thus: wheat germ agglutinin binders on compound microarrays, profiling panel, artefact control for SMM control-protein annotation, biochemical, small-molecule microarray, 635/667 nm fluorescence (AID 1140).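 Also: score merges 667 nm feature emission with signal to noise over triplicate slides.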 The settings on record: WGA-A647 binding, 635 nm fluorescence, higher = more signal.

In assay [20] the target is Luciferin 4-monooxygenase (Photinus pyralis) (UniProt P08659). The assay can be described thus: firefly luciferase enzyme inhibitors, primary screen, biochemical, luminescence, purified enzyme, 2006 set (AID 1141).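 Also: cell-free assay with purified firefly luciferase at 100 ng per well in PBS; test concentration not given here.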 The settings on record: SteadyGlo luminescence, 30 min, higher = more signal, called active from +8 up or from −8 down.

Structures are written as SMILES. Active and inactive are the calls of the source.

Concanavalin-A (Canavalia ensiformis), sequence (P02866 whole entry, looked up): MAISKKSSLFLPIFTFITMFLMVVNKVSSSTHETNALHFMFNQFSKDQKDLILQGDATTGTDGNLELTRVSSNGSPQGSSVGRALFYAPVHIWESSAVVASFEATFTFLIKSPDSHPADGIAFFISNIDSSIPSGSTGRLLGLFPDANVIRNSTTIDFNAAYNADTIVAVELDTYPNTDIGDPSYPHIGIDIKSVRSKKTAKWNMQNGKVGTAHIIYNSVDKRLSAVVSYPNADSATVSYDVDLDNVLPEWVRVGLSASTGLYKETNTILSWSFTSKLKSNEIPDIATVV
Luciferin 4-monooxygenase (Photinus pyralis), sequence (P08659 whole entry, looked up): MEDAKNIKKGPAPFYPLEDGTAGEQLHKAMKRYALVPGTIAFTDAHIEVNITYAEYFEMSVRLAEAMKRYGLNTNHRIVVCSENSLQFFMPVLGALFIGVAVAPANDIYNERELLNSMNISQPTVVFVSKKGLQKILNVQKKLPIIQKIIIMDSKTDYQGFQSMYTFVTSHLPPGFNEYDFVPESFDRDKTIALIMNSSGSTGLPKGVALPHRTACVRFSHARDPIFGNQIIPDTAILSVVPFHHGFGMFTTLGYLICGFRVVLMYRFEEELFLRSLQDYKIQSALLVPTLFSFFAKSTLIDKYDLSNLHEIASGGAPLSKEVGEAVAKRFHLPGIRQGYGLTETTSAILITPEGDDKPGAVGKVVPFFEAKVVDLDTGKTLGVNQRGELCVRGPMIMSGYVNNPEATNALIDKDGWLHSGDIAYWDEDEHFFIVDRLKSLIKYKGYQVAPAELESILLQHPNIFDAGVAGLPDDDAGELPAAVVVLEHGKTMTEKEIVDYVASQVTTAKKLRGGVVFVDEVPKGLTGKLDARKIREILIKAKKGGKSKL
Focal adhesion kinase 1 (Homo sapiens), sequence (Q05397 whole entry, looked up): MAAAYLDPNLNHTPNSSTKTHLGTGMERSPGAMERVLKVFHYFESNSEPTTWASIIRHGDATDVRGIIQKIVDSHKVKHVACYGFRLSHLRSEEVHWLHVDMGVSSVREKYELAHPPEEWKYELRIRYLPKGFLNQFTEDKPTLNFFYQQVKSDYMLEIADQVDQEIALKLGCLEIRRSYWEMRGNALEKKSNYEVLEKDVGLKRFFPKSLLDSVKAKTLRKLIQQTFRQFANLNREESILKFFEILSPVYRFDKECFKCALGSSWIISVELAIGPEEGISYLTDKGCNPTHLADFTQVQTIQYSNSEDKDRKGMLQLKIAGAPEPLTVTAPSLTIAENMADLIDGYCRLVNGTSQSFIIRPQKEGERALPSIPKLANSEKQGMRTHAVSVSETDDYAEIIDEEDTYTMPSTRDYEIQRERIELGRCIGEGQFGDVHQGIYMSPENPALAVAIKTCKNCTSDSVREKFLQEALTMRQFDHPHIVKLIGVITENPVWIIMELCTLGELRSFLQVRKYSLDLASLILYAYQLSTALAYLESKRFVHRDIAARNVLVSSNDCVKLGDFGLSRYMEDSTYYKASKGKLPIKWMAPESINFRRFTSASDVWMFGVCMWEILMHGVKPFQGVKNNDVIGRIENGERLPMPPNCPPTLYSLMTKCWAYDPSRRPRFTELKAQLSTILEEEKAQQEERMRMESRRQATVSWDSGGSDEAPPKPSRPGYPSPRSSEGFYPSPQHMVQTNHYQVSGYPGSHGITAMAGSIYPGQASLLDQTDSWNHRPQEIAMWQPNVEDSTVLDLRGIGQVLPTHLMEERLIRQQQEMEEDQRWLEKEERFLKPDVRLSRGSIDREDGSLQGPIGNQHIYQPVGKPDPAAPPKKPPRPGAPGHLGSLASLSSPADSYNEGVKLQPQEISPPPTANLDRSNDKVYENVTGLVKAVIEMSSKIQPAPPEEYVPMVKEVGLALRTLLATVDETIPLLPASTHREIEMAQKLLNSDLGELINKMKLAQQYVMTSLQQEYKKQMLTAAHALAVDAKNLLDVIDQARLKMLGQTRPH
Follistatin (Homo sapiens), sequence (P19883 whole entry, looked up): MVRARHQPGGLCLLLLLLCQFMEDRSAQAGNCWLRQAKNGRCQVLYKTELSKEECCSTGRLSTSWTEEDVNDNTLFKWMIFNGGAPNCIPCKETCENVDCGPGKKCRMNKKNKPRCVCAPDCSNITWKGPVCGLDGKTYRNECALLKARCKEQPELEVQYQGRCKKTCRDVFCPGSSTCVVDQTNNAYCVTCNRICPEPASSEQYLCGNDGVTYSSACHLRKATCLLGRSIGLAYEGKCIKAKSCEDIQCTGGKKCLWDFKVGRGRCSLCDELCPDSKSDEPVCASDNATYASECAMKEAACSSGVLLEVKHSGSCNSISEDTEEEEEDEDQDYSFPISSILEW
Fibroblast growth factor 2 (Homo sapiens), sequence (P09038 whole entry, looked up): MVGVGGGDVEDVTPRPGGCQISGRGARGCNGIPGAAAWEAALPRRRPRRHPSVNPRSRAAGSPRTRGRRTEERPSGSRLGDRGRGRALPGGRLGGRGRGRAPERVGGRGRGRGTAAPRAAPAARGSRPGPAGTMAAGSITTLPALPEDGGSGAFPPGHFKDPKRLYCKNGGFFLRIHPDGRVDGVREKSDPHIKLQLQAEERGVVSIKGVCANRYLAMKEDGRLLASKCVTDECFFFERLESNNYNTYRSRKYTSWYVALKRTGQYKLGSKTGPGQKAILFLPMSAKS
Albumin (Bos taurus), sequence (P02769 whole entry, looked up): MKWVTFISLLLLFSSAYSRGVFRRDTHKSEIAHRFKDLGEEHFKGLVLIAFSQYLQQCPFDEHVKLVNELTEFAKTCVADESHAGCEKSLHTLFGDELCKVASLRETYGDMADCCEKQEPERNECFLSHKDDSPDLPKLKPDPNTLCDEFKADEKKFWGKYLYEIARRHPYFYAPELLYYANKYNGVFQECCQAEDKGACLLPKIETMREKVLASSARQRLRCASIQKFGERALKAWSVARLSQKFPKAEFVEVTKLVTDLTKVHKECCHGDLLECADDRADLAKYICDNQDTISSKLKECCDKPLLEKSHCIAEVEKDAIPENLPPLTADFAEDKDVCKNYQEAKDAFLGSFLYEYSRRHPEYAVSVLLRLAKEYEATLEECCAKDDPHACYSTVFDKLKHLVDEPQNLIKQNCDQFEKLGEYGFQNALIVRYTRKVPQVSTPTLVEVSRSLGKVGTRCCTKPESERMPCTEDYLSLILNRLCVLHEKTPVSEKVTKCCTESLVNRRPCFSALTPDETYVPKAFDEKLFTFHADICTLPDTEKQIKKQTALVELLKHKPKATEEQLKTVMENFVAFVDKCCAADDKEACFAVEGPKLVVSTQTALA

Consider `COCCCNC(=O)[C@@H]1c2ccccc2C(=O)N(C(C)C)[C@H]1c1ccc(CO)cc1`, for which the composite z-score in assay [1] is 0.0913; in assay [3] it was 0.0577; in [4], -0.125; in [5] it was 0.25; in assay [6], -0.756; in assay [7], -0.366. For the same compound, the composite z-score in assay [8] is 0.0457; in assay [9], -0.0306; in assay [10], 0.856; in [11], -0.255; in [12], -0.264; in [13], 0.37. The composite z-score is -0.335 in assay [14]; 0.681 in assay [15]; 0.105 in assay [16]; -0.109 in assay [18]; -0.199 in assay [19]. In addition, the composite Z-score in assay [2] is 0.0178 (inactive). In addition, the z-score in [17] was 0.448; in [20], -0.604 (inactive).

As for `CCC1=C2CN(Cc3ccccc3)[C@@H](C(=O)Cc3ccccc3)C2C=CCC1` (stereo not given in full), the composite z-score is 0.912 in assay [1]; 0.0293 in assay [3]; -0.149 in assay [4]; 0.679 in assay [5]; 1.58 in assay [6]; -0.186 in assay [7]. The composite z-score in [8] is 0.169; in assay [9], -0.263; in [10], 0.351; in assay [11], 0.797; in [12], -0.0353; in assay [13], -0.383. Further, the composite z-score in [14] is 0.666; in assay [15], 0.578; in [16] it was 0.0052; in assay [18], 0.352; in assay [19] it was 0.557. In addition, the composite Z-score in assay [2] was -0.496 (inactive). Also, the figures for the z-score in assay [17] and in [20] were -1.22 and 0.313 (inactive), respectively.

As for `[N-]=[N+]=Nc1ccccc1[C@@H]1OC(c2ccc(OCCCO)cc2)=N[C@]1(Cc1ccccc1)C(=O)O`, the composite z-score was 0.893 in assay [1]; 0.136 in [3]; -0.0068 in [4]; 0.62 in [5]; 1.23 in assay [6]; -0.25 in assay [7]. In addition, the composite z-score in assay [8] was found to be 1.3; in assay [9], 0.155; in [10] it was 0.665; in assay [11] it was 1.87; in assay [12], 1.21; in assay [13], 0.854. For the same compound, the composite z-score in assay [14] was 0.803; in assay [15] it was 1.31; in assay [16], 0.32; in assay [18] it was -0.028; in assay [19], 1.09. For the same compound, in assay [2], the composite Z-score was 0.008 (inactive). Also, the values for the z-score in assay [17] and in [20] were 0.506 and -9.46 (active), respectively.

As to `C=CC[C@@]1(C(=O)NCCCOC)N=C(c2ccc(OCCCO)cc2)O[C@@H]1c1ccccc1N=[N+]=[N-]`, the composite z-score in assay [1] was 0.896; in assay [3], 0.356; in assay [4] it was -0.125; in [5] it was 0.224; in assay [6], 1.73; in assay [7] it was 0.209. Besides, the composite z-score in assay [8] is 1.01; in assay [9] it was -0.325; in [10], 0.562; in assay [11], 2.2; in assay [12], 1.21; in [13], 0.474. For the same compound, the composite z-score in assay [14] is 1.03; in assay [15] it was 1.28; in assay [16], 0.0912; in [18], -0.115; in [19], 0.736. The composite Z-score in assay [2] was -0.349 (inactive). The figures for the z-score in assay [17] and in assay [20] were 1.3 and -3.67 (inactive), respectively.

In the case of `COc1ccc(CCNC(=O)[C@@]2(c3ccc([N+](=O)[O-])cc3)CC(=O)N(C3CCCCC3)[C@@H]2c2ccc(CO)cc2)cc1`, the composite z-score was 0.143 in assay [1]; 0.245 in assay [3]; 0.0224 in [4]; 0.283 in [5]; 1.89 in assay [6]; 0.0344 in assay [7]. The composite z-score in assay [8] was 1.16; in assay [9], -0.0865; in assay [10] it was 0.952; in assay [11], 1.84; in assay [12], 1.22; in assay [13], 0.757. For the same compound, the composite z-score is 0.393 in assay [14]; 0.695 in [15]; 0.373 in [16]; -0.381 in assay [18]; 0.793 in assay [19]. In assay [2], the composite Z-score is 0.665 (inactive). The z-score is 2.09 in assay [17] and -1.74 (inactive) in assay [20].
